# From PubChem BioAssay (NCATS)
# Several values for one entry are separate records, joined by “and”; a condition that tells them apart may be missing. Identical values can stand only once. Inconclusive results are not listed. Where a call stands in place of a potency, no number is given. A number with no mark means an inactive call. Activity calls are given as the source filed them. Calls follow the shape of the dose curve; as a rule, active = well fitted curve in the direction sought with a large enough effect; inconclusive = small, poorly fitted or top-dose-only effect, or another doubt; inactive = no such curve, though single readings can be large; an effect the other way counts as inactive or inconclusive.
# Tests used:
# [1] = Viability qHTS for spleen associated tyrosine kinase inhibitor (SYKi) drug resistant MV4-11 cells (AID 1963824); also: nearly all actives have a fitted effect of over 35% in size
# Procedure, shortened: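 SYK-inhibitor-resistant MV4-11 AML cells were seeded at 500 per well onto compound and cultured 72 hours (37 °C, 5% CO2). CellTiter-Glo was then added, and after 10 min at room temperature, luminescence gave viability.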
# [2] = Quantitative highthroughput screen to assess conditional lethalithy of NOMO1 cells grown in RPMI1640 with untreated serum (RPMI+s) (AID 1963876); also: nearly all actives have a fitted effect of over 35% in size
# Procedure, shortened: (§1)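 Each medium arm—HPLM with 10% dialyzed FBS, or RPMI1640 with 5 mM glucose and 10% untreated or dialyzed FBS—was screened against an 11-point, 3-fold compound titration for 48 h at 37 °C, with CellTiter-Glo luminescence as endpoint.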
# [3] = Quantitative highthroughput screen to assess conditional lethalithy of NOMO1 cells grown in RPMI1640 with dialyzed fetal bovine serum (RPMI+ds) (AID 1963877); also: nearly all actives have a fitted effect of over 30% in size; as to Viability: series mostly up to about 46 µM
# Procedure, shortened: as §1
# [4] = Quantitative highthroughput screen to assess conditional lethalithy of NOMO1 cells grown in Human Plasma-Like Medium with dialyzed fetal bovine serum (HPLM+ds) (AID 1963878); also: nearly all actives have a fitted effect of over 35% in size
# Procedure, shortened: as §1
# [5] = Quantitative highthroughput screen to assess conditional lethalithy of P12 Ichikawa cells grown in RPMI1640 with dialyzed fetal bovine serum (RPMI+ds) (AID 1963880); settings: Potency: P12-Ichikawa viability; also: nearly all actives have a fitted effect of over 35% in size
# Procedure, shortened: as §1
# [6] = Quantitative highthroughput screen to assess conditional lethalithy of P12 Ichikawa cells grown in RPMI1640 with untreated serum (RPMI+s) (AID 1963881); settings: Potency: viability; also: nearly all actives have a fitted effect of over 35% in size; as to Viability: series mostly up to about 46 µM
# Procedure, shortened: as §1
# [7] = Cellular viability qHTS for adrenocortical cancer (ACC) cell line SW-13 (AID 1963989); settings: SW-13 ACC cells viability, CellTiter-Glo, 48 h; activity (max response): hits give low values; also: nearly all actives have a fitted effect of over 65% in size;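 as to activity (max response): cells grown in serum-free medium with ITS supplement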
# Procedure, shortened: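 Here, serum-free SW-13 cultures were dosed up to 46 uM. Following 48 h, ATP-dependent luminescence (CellTiter-Glo) reported viable cells, and logistic modeling produced IC50 values.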
# [8] = Cellular viability qHTS for adrenocortical cancer (ACC) cell line NCI-H295R (AID 1963990); also: nearly all actives have a fitted effect of over 60% in size
# Procedure, shortened: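 Viability of NCI-H295R after 48 h of treatment (final up to 46 uM) measured through cellular ATP luminescence.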
# [9] = Quantitative highthroughput screen to assess conditional lethalithy of SEM cells grown in Human Plasma-Like Medium with dialyzed fetal bovine serum (HPLM+ds) (AID 1963882); also: nearly all actives have a fitted effect of over 35% in size; as to Viability: series mostly up to about 46 µM
# Procedure, shortened: as §1
# [10] = Quantitative highthroughput screen to assess conditional lethalithy of P12 Ichikawa cells grown in Human Plasma-Like Medium with dialyzed fetal bovine serum (HPLM+ds) (AID 1963879); settings: Potency: viability; also: nearly all actives have a fitted effect of over 35% in size; as to Viability: series mostly up to about 46 µM
# Procedure, shortened: as §1
# [11] = Quantitative highthroughput screen to assess conditional lethalithy of SEM cells grown in RPMI1640 with unreated serum (RPMI+s) (AID 1963883); also: nearly all actives have a fitted effect of over 35% in size
# Procedure, shortened: as §1
# [12] = Quantitative highthroughput screen to assess conditional lethalithy of SEM cells grown in RPMI1640 with dialyzed fetal bovine serum (RPMI+ds) (AID 1963884); also: nearly all actives have a fitted effect of over 35% in size; as to Viability: series mostly up to about 46 µM
# Procedure, shortened: as §1
# Potency is read from the fitted curve at half-maximal effect.
Structure (SMILES),Potency [1],Potency [2],Potency [3],Potency [4],Potency [5],Potency [6],activity (max response) [7] [%],Potency [8],Potency [7],Potency [9],Potency [10],Potency [11],Potency [12]
CNc1nc(Nc2ccc(C(=O)N3CCOCC3)cc2OC)ncc1Cl,5.8 µM (active),inactive,inactive,inactive,inactive,inactive,-6.87,inactive,,,,,
S=c1nc[nH]c2nc[nH]c12,2.37 µM (active) and 833 nM (active),inactive,1.48 µM (active),5.9 µM (active),0.743 µM (active),,,2.06 µM (active) and 4.47 µM (active),8.2 µM (active) and 15.8 µM (active),,,,
COc1ccc(-c2cc(=O)c3c(O)cc(O)cc3o2)cc1O,10.5 µM (active),inactive,inactive,inactive,inactive,inactive,-29.6,,,,,,
COc1cc(C(C)C)c(Oc2cnc(NC(CO)CO)nc2N)cc1I,14.8 µM (active),inactive,inactive,inactive,inactive,inactive,-4,,,inactive,,,
O=C(CCN1CCN(C(=O)OCc2cc(Cl)cc(Cl)c2)CC1)c1ccc2[nH]c(=O)oc2c1,16.6 µM (active),inactive,inactive,inactive,,,-15.7,,,,,,
CC(=O)SCC(Cc1ccccc1)C(=O)NCC(=O)OCc1ccccc1 (stereo not drawn),20.9 µM (active),6.62 µM (active),6.62 µM (active),5.9 µM (active),,,-5.9,inactive,,inactive,18.7 µM (active),inactive,inactive
COc1ccc(Cc2ccc(NC(N)=O)cc2)cc1-c1cccc(Cl)c1,18.6 µM (active),inactive,inactive,inactive,,inactive,,28.2 µM (active),,inactive,,inactive,
Cc1cc2c(cc1C1(c3ccc(C(=O)O)cn3)CC1)C(C)(C)CCC2(C)C,0.468 µM (active),inactive,inactive,,inactive,inactive,9.77,inactive,,inactive,inactive,inactive,0.0662 µM (active)
CN(Cc1cc(Br)cc(Br)c1N)C1CCCCC1,10.6 µM (active),inactive,inactive,,inactive,inactive,,,,inactive,inactive,inactive,inactive
Clc1ccc(C(c2ccc(Cl)cc2)n2cc[n+](CC(OCc3ccc(Cl)cc3Cl)c3ccc(Cl)cc3Cl)c2)cc1 (stereo not drawn),1.86 µM (active),20.9 µM (active),26.4 µM (active),26.4 µM (active),,20.9 µM (active),,8.91 µM (active),5.01 µM (active),16.6 µM (active),,13.2 µM (active),20.9 µM (active)
CCn1c(-c2nonc2N)nc2cnc(Oc3cccc(NC(=O)c4ccc(OCCN5CCOCC5)cc4)c3)cc21,3.66 µM (active) and 5.25 µM (active),5.9 µM (active),1.18 µM (active),inactive,,,,,,13.2 µM (active),9.35 µM (active),,
O=C(NOC[C@H](O)CO)c1ccc(F)c(F)c1Nc1ccc(I)cc1F,0.164 µM (active),0.187 µM (active),0.0332 µM (active),0.148 µM (active),,,,,,7.43 µM (active),20.9 µM (active),11.8 µM (active),11.8 µM (active)
N[C@H](CSC(c1ccccc1)(c1ccccc1)c1ccccc1)C(=O)O,14.8 µM (active),inactive,inactive,inactive,inactive,,,inactive,,16.6 µM (active),,,13.2 µM (active)
CC(C)n1cnc2c(NCCCCCCNC(=O)OC(C)(C)C)nc(NCCO)nc21,14.8 µM (active),inactive,inactive,inactive,,,,inactive,,inactive,,,
N#CC1(c2ccc(NC(=O)c3cccnc3NCc3ccncc3)cc2)CCCC1,5.17 µM (active),inactive,inactive,inactive,inactive,inactive,-5.11,inactive,,,,inactive,1.66 µM (active)
Clc1ccc(COC(Cn2ccnc2)c2ccc(Cl)cc2Cl)c(Cl)c1 (stereo not drawn),11.8 µM (active),inactive,inactive,inactive,,,,10 µM (active),,inactive,,,
CCOC(=O)c1ccc(C#Cc2ccc3c(c2)C(C)(C)CCS3)nc1,3.76 µM (active),inactive,inactive,inactive,inactive,inactive,-8.69,inactive,,inactive,,inactive,inactive
NC1=N[C@H]2[C@H](CS[C@H]2CCCCC(=O)O)N1,inactive,inactive,inactive,,inactive,inactive,13,inactive,,inactive,inactive,inactive,inactive
COc1ccc(-c2ccc3c(N4CCOCC4)nc(N4C[C@@H](C)O[C@@H](C)C4)nc3n2)cc1CO,1.32 µM (active),2.96 µM (active),4.69 µM (active),1.32 µM (active),,1.05 µM (active),,0.631 µM (active),,1.48 µM (active),,1.87 µM (active),

Structure (SMILES),Potency [1],Potency [2],Potency [3],Potency [4],Potency [5],Potency [6],activity (max response) [7] [%],Potency [8],Potency [7],Potency [9],Potency [10],Potency [11],Potency [12]
C[C@H](NC(=O)Cc1cc(F)cc(F)c1)C(=O)N[C@H](C(=O)OC(C)(C)C)c1ccccc1,14.8 µM (active),inactive,inactive,inactive,inactive,inactive,3.52,,,inactive,,inactive,inactive
CC(C)C(=O)Oc1ccc(CO)cc1[C@H](CCN(C(C)C)C(C)C)c1ccccc1,inactive,inactive,inactive,inactive,inactive,inactive,,,,,,,
Nc1nccc(-c2ccc3noc(-c4ccc(Cl)cc4)c3c2)n1,8.33 µM (active),inactive,inactive,inactive,inactive,inactive,-6.01,inactive,,,,inactive,inactive
CN1CCC(CNc2ccc3ncc(-c4cccc(OC(F)(F)F)c4)n3n2)CC1,41.1 nM (active) and 132 nM (active),23.5 µM (active),23.5 µM (active),18.7 µM (active),,,,8.91 µM (active),15.8 µM (active),5.9 µM (active),,4.69 µM (active),1.32 µM (active)
N#CC(c1ccc(Cl)cc1)c1c(Cl)cc(-n2ncc(=O)[nH]c2=O)cc1Cl (stereo not drawn),26.3 µM (active),inactive,inactive,inactive,,inactive,,,,inactive,,inactive,inactive
Nc1ccccc1NC(=O)c1ccc(CNC(=O)OCc2cccnc2)cc1,366 nM (active) and 468 nM (active),2.64 µM (active),1.66 µM (active),,2.35 µM (active),2.64 µM (active),,2 µM (active),11.2 µM (active),0.833 µM (active),2.35 µM (active),0.743 µM (active),0.743 µM (active)
Cc1ccccc1C(C(=O)NC1CCCCC1)N(C(=O)CNc1ccc(C#N)cc1)c1cccc(F)c1 (stereo not drawn),inactive,inactive,inactive,,,,-0.757,inactive,,inactive,inactive,inactive,inactive
O=C(O)c1cc(O)c2c(c1)C(=O)c1cccc(O)c1C2=O,23.5 µM (active),inactive,,inactive,inactive,inactive,1.15,inactive,,inactive,inactive,inactive,inactive
CCCCC(F)(F)[C@@]1(O)CC[C@H]2[C@H](CC(=O)[C@@H]2CCCCCCC(=O)O)O1,0.0295 µM (active),inactive,,,inactive,inactive,8.13,inactive,,inactive,inactive,inactive,inactive
c1ccc2c(Cc3c[nH]c4ccccc34)c[nH]c2c1,20.9 µM (active),inactive,,20.9 µM (active),,,,,,,,,20.9 µM (active)
C[C@@H]1CN(Cc2ccc(F)cc2)[C@@H](C)CN1C(=O)c1cc2c(C(=O)C(=O)N(C)C)cn(C)c2cc1Cl,16.4 µM (active),inactive,inactive,,inactive,inactive,,inactive,,inactive,,,
Cc1nc2ccc(C(=O)N3CCC4(CC3)CC(=O)c3c(cnn3C(C)C)C4)cc2[nH]1,20.9 µM (active),inactive,inactive,,,,,inactive,,,,,
CCNc1cc(NC2CCC(O)CC2)nc(Nc2ccc3c(ccn3Cc3ccccc3)c2)n1 (stereo not drawn),14.6 µM (active),inactive,,inactive,inactive,inactive,-9.82,inactive,,inactive,inactive,,
CN(C)C(=O)c1ccc(S(=O)(=O)c2ccc(NC(=O)[C@@](C)(O)C(F)(F)F)c(Cl)c2)cc1,9.2 µM (active) and 3.72 µM (active),11.8 µM (active),,10.5 µM (active),,14.8 µM (active),,inactive,,,,11.8 µM (active),
COc1cc([C@@H]2c3cc4c(cc3[C@H](O)[C@H]3COC(=O)[C@@H]23)OCO4)cc(OC)c1OC,0.372 µM (active),0.418 µM (active),0.526 µM (active),,0.469 µM (active),0.372 µM (active),,0.501 µM (active),0.631 µM (active),0.296 µM (active),0.332 µM (active),0.296 µM (active),0.264 µM (active)
CC1(C)O[C@H]2CC(=O)OC[C@]23[C@H]2CC[C@@]4(C)[C@H](c5ccoc5)OC(=O)[C@H]5O[C@]54[C@]2(C)C(=O)C[C@@H]13,inactive,inactive,inactive,,inactive,inactive,7.85,inactive,,,inactive,inactive,inactive
C[C@@H]1CN(CC(=O)N2CC(C)(C)c3ncc(Cc4ccc(F)cc4)cc32)[C@@H](CN2CCOC[C@H]2C)CN1,0.468 µM (active),inactive,20.9 µM (active),,inactive,inactive,-27,,,inactive,inactive,,inactive
OCCn1cc(-c2cnc3nnn(Cc4ccc5ncccc5c4)c3n2)cn1,20.9 µM (active),inactive,inactive,,inactive,inactive,-4.78,inactive,,,,,
